Bioassay records: PubChem, National Center for Advancing Translational Sciences (NCATS)
MCF10A rerep = DNA re-replication induction in MCF 10a cells; MCF 10A DNA re-replication, Hoechst nuclear intensity, 48 h; Potency, µM (doses to about 46.1 µM), for inactives: at the highest dose activity, positive = re-replication, usual class: activators; 350,000 tested, 2.9% active; AID 624296; also: % of control where 0% means no effect; nearly all actives have a fitted effect of over 50% in size
SW480 rerep = DNA re-replication induction in SW480 cells; SW480 DNA re-replication, Hoechst DNA content imaging, 48 h; Potency, µM (highest dose often 46.1 µM), for inactives: top-dose re-replication activation, actives largely listed as activators; 340,000 tested, 1.8% active; AID 624297; also: % of control where 0% means no effect; nearly all actives have a fitted effect of over 55% in size
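Treated cells incubate 48 hr (37 C, 5% CO2), are stained 40 min with Hoechst, and nuclear fluorescence is enumerated; a rise in nuclei with high DNA signal marks re-replication.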
PINK1 modulator = modulators of PINK1 expression; Potency, µM (top dose mostly 76.6 µM), without a hit: at the top dose activation (PINK1 increase), hits mostly activators; 410,000 tested, 0.2% active; PINK1 immunofluorescence, high-content cytometry, 24 h; active = well fitted activation curve with a large enough effect; inconclusive = small, poorly fitted or top-dose-only effect; cell line not stated here; also: % of control where 0% means no effect; nearly all actives have a fitted effect of over 65% in size
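Cells are seeded, rested 12 hours, then given compound at five concentrations or DMSO for 24 hours. After fixation, blocking and antibody staining, PINK1 amount and mitochondrial localization are scored; CCCP serves as control.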
TSG101-PTAP inh = blocks PTAP/TSG101 interaction to inhibit HIV-1 budding | AID 493005 | Potency, µM (doses to about 115 µM), for the others: top-dose activity change, negative = inhibition, hits mostly inhibitors | Fluorescence polarization, FITC-PTAP peptide / Tsg101 binding | 340,000 tested, under 10 active; active = well fitted inhibition curve with a large enough effect in the main read-out, with a control signal flat, not every such curve was filed as active; inconclusive = small, poorly fitted or top-dose-only effect, or effect the other way, or a change in a side signal; inactive = no such curve, though single readings can be large or run the other way; also: % of control where 0% means no effect
Target sequence (Q99816 whole entry, looked up): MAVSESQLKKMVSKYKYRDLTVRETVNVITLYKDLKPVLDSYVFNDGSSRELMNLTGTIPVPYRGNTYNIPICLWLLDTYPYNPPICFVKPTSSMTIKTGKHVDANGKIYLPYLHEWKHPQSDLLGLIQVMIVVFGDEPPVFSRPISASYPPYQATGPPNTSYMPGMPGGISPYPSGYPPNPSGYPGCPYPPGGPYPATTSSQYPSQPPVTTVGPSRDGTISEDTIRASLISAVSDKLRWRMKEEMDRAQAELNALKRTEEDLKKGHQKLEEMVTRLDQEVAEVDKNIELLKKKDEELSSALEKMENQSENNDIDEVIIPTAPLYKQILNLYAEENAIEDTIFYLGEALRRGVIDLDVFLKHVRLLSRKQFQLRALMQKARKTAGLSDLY
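Fluorescence polarization binding of Tsg101 binding domain (10 uM final) to FITC-labeled PTAP peptide (50 nM final) in HEPES pH 7.5 buffer with NaCl, Tween 20, EDTA, TCEP. Compounds added before peptide; binding 20 min at RT.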
KB-V1 MDR tox = kills drug-selected multidrug resistant KB-V1 cells. KB-V1 MDR cells viability, CellTiter-Glo, 72 h. Potency, µM (top dose mostly 46.1 µM), usual class: cytotoxic. 400,000 tested, 3.4% active; also: % is scaled to controls: 0 for no effect and ±100 for the full control effect; nearly all actives have a fitted effect of over 60% in size
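KB-V1 MDR subline cells in DMEM (phenol-red free, 10% FBS) exposed to compounds in qHTS concentration series for 72 h at 37 degrees C. Viability read by CellTiter-Glo luminescence; concentration-effect curves fitted after normalization and correction.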
KB-3-1 tox = KB-3-1 parental cell cytotoxicity | KB-3-1 viability, CellTiter-Glo ATP luminescence, 72 h | AID 1347075 | 400,000 tested, 1.4% active | Potency, µM (doses to about 46.1 µM), actives largely listed as cytotoxic; also: % is scaled to controls: 0 for no effect and ±100 for the full control effect; nearly all actives have a fitted effect of over 60% in size
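Here the drug-naive KB-3-1 line serves as comparator for MDR sub-line selectivity; cells received compound titrations, 72 h at 37 °C, then CellTiter-Glo readout.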
The depositor's hits bear a star; [ ] = dose if it differs, or a comment. Compounds with a hit are over-represented: about 6.8% of the library has one in this group of screens. Unless noted, calls follow the shape of the dose curve; as a rule, active = well fitted curve in the direction sought with a large enough effect; inconclusive = small, poorly fitted or top-dose-only effect, or another doubt; inactive = no such curve, though single readings can be large; an effect the other way counts as inactive or inconclusive. Potency is read from the fitted curve at half-maximal effect.

`CCc1ccc(NC(=O)CCn2c(-c3ccc(OC)cc3)cc(C(C)=O)c2C)cc1` gave PINK1 modulator 4%, KB-V1 MDR tox inactive and KB-3-1 tox inactive.
For O=c1[nH]c(-c2ccccn2)nc2sc(-c3ccccc3)cc12 the results were MCF10A rerep 1.3µM*, SW480 rerep 6.5µM*, PINK1 modulator -1%, TSG101-PTAP inh -3%, KB-V1 MDR tox inconclusive and KB-3-1 tox inconclusive.
Screening COc1cc(NS(=O)(=O)c2ccc(NC(=O)COc3ccc(Cl)cc3Cl)cc2)nc(OC)n1 returned PINK1 modulator 0%, KB-V1 MDR tox inactive and KB-3-1 tox inactive.
Screening COc1ccc(OC)c(C2C3CN(C(C)C)CC=C3C(C#N)=C(N)C2(C#N)C#N)c1 (stereo not drawn) returned MCF10A rerep inconclusive, SW480 rerep 4%, PINK1 modulator 40µM*, TSG101-PTAP inh -12%, KB-V1 MDR tox inactive and KB-3-1 tox inactive.
Screening CCOc1ccccc1N(CC)C(=O)c1cc2c(=O)n(CC)c3ccccc3c2s1 returned PINK1 modulator inconclusive, KB-V1 MDR tox 21µM* and KB-3-1 tox inconclusive.
N#Cc1c(SCC(=O)Nc2ccc(Cl)cc2Cl)sc2c(O)cc(=O)[nH]c12 was read as MCF10A rerep 1%, SW480 rerep 18%, PINK1 modulator 32µM*, TSG101-PTAP inh -1%, KB-V1 MDR tox inactive and KB-3-1 tox inactive.
For Cc1ccc(NC(=O)CN2C(=O)C3(SCC(=O)N3c3ccc(F)c(F)c3)c3ccccc32)c(C)c1 (stereo not drawn) the results were PINK1 modulator -3%, KB-V1 MDR tox inactive and KB-3-1 tox inactive.
Screening CC(C)(C)NCC(O)COc1c(F)cc(Br)cc1F (stereo not drawn) returned MCF10A rerep -21%, SW480 rerep -5%, PINK1 modulator -3%[38.3 µM], TSG101-PTAP inh 2%, KB-V1 MDR tox inactive and KB-3-1 tox inactive.
`CCCc1nnc(NC(=O)c2cc3ccccc3o2)s1` gave MCF10A rerep 8%, SW480 rerep 0.26µM*, PINK1 modulator 1%, TSG101-PTAP inh 1%, KB-V1 MDR tox inconclusive and KB-3-1 tox inactive.
Screening Cc1ccc(-c2cn3c(n2)sc2cc(C(=O)NCCC4=CCCCC4)ccc23)c(C)c1 returned PINK1 modulator 0%, KB-V1 MDR tox inactive and KB-3-1 tox inactive.
Screening Cc1cc(C)n(CCC(=O)N/N=C/c2ccccc2O)n1 returned MCF10A rerep 6%, SW480 rerep 30%, PINK1 modulator 0%, TSG101-PTAP inh -2%, KB-V1 MDR tox 8.2µM* and KB-3-1 tox inconclusive.
CCCNC(=O)CNC(=S)N(Cc1cc(OC)c(OC)c(OC)c1)C1CCCC1 was read as MCF10A rerep 9%, SW480 rerep -42%, PINK1 modulator 0%, TSG101-PTAP inh 0%, KB-V1 MDR tox 16µM* and KB-3-1 tox inactive.
For Cc1cc(NC2CCCCC2)nc(NCc2ccccc2)n1 the results were MCF10A rerep inconclusive, SW480 rerep 15µM*, PINK1 modulator inconclusive, TSG101-PTAP inh -1%, KB-V1 MDR tox inactive and KB-3-1 tox inconclusive.
`CC12c3ccccc3C(c3ccccc31)C1C(=O)N(c3cccnc3)C(=O)C12` (stereo not drawn) gave MCF10A rerep 0%, SW480 rerep -1%, PINK1 modulator 2%, TSG101-PTAP inh 1%, KB-V1 MDR tox 15µM* and KB-3-1 tox inactive.
